Data: the supplement of paper PMC6555819

Assays:
Test in all cases: PBM binding z-score (relative to random genomic background probes); higher = stronger binding; sequences stand for … in GC…GCGATTGACAGCGTAGAATGAAGG
[1] = tested on: FXR:RXRa (NR concentration 270 nM, RXRa partner concentration 90 nM)
In short: (§1)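 Antibodies against each partner of ligand-free nuclear receptor dimers (one per run) detected binding on custom Agilent 4×180K protein-binding microarrays after 1 h incubation. The double-stranded probes had 34-nt variable regions carrying direct-repeat seeds, single-nucleotide variants, half-site ablations and random human genomic background sequences. Binding z-scores, from regression-normalized fluorescence, use the random background probes as reference.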

[2] = tested on: LXRa:RXRa (NR concentration 270 nM, RXRa partner concentration 90 nM)
In short: as §1

[3] = tested on: LXRa homodimer (NR concentration 270 nM)
In short: as §1

[4] = tested on: LXRb:RXRa (NR concentration 270 nM, RXRa partner concentration 90 nM)
In short: as §1

[5] = tested on: LXRb homodimer (NR concentration 270 nM)
In short: as §1

[6] = tested on: PPARa:RXRa (NR concentration 270 nM, RXRa partner concentration 90 nM)
In short: as §1

[7] = tested on: PPARg:RXRa (NR concentration 180 nM, RXRa partner concentration 90 nM)
In short: as §1

[8] = tested on: PPARg:RXRa 270nM:90nM, anti-RXR (NR concentration 270 nM, RXRa partner concentration 90 nM)
In short: as §1

[9] = tested on: PPARg:RXRa 30nM:10nM, anti-RXR (NR concentration 30 nM, RXRa partner concentration 10 nM)
In short: as §1

[10] = tested on: PPARg:RXRa 90nM:30nM, anti-RXR (NR concentration 90 nM, RXRa partner concentration 30 nM)
In short: as §1

[11] = tested on: PPARg:RXRa DBDmut IVT, anti-RXR (DBD mutation: RXRa K156A/R161A, NR concentration 270 nM, RXRa partner concentration 90 nM)
In short: as §1

[12] = tested on: PPARg:RXRa IVT, anti-PPARg (NR concentration 270 nM, RXRa partner concentration 90 nM)
In short: as §1

[13] = tested on: PPARg DBDmut:RXRa IVT, anti-PPARg (DBD mutation: PPARg1 K132A/R137A, NR concentration 270 nM, RXRa partner concentration 90 nM)
In short: as §1

[14] = tested on: PPARg DBDmut IVT, anti-PPARg (DBD mutation: PPARg1 K132A/R137A, NR concentration 270 nM)
In short: as §1

[15] = tested on: PPARg homodimer (NR concentration 180 nM)
In short: as §1

[16] = tested on: PXR:RXRa (NR concentration 270 nM, RXRa partner concentration 90 nM)
In short: as §1

[17] = tested on: PXR homodimer (NR concentration 270 nM)
In short: as §1

[18] = tested on: RARa:RXR (NR concentration 270 nM, RXRa partner concentration 90 nM)
In short: as §1

[19] = tested on: RARa homodimer (NR concentration 270 nM)
In short: as §1

[20] = tested on: RARb:RXRa (NR concentration 270 nM, RXRa partner concentration 90 nM)
In short: as §1

Row | Sequence | PBM binding z-score [1] | PBM binding z-score [2] | PBM binding z-score [3] | PBM binding z-score [4] | PBM binding z-score [5] | PBM binding z-score [6] | PBM binding z-score [7] | PBM binding z-score [8] | PBM binding z-score [9] | PBM binding z-score [10] | PBM binding z-score [11] | PBM binding z-score [12] | PBM binding z-score [13] | PBM binding z-score [14] | PBM binding z-score [15] | PBM binding z-score [16] | PBM binding z-score [17] | PBM binding z-score [18] | PBM binding z-score [19] | PBM binding z-score [20]
1 | TTTAGTTGGTCACGGAGGTCACACACGACGGGTA | 3.66 | 3.83 | 3.02 | 3.45 | 1.48 | 4.21 | 4.64 | 4.76 | 2.06 | 3.63 | 3.69 | 5.36 | 1.78 | 1.9 | 3.37 | 4.93 | 1.92 | 4.96 | 2.05 | 4.08
2 | CTACCAAGGTGAACAAGGTCGTTCATTACTATTC | 2.27 | 3.01 | 1.12 | 2.9 | 0.239 | 3.12 | 1.29 | 1.56 | 0.212 | 0.958 | 4.04 | 2.99 | 0.407 | 0.669 | 1.03 | 3.55 | 3.05 | 2.7 | 0.251 | 2.38
3 | AGTTAAAGTTCACTAGGTAACGTAAGATTCAGCT | 4.84 | 4.91 | 3.45 | 2.98 | 1.1 | 4.57 | 6.24 | 5.79 | 2.62 | 4.52 | 2.6 | 4.69 | 1.44 | 1.19 | 2.19 | 3.54 | 2.11 | 2.66 | 1.6 | 4.51
4 | ACTTACGGGTCACCGAGGTTATAGCACGCGTATA | 7.33 | 5.59 | 1.1 | 4.77 | 0.402 | 6.19 | 7.11 | 6.57 | 3.18 | 5.44 | 4.12 | 5.23 | 2.17 | 1.98 | 3.07 | 5.54 | 3.25 | 6.06 | 1.56 | 4.67
5 | GATACAGGGTCAAGGCGAGAGTACGCGTATTGAT | 6.79 | 4.05 | -0.0981 | 3.74 | 0.243 | 5.39 | 5.7 | 5.39 | 2.2 | 4.05 | 2.65 | 3.72 | 2.63 | 0.177 | 3.25 | 3.76 | 0.46 | 4.83 | 1.14 | 4.37
6 | GCTCGTAGGACAAGGTCAGAGCTTTGTCCGTAGA | 1.45 | 1.74 | -0.722 | 1.25 | -0.639 | 2.44 | 0.258 | 1.16 | -0.473 | 0.455 | 0.0127 | 1.08 | -1.37 | -1.3 | 0.722 | 1.63 | -0.493 | 2.13 | -1.71 | 3.16
7 | CTGACTGGGGCAAAGGTTACCATACTCAGTACGA | 1.83 | 1.87 | -0.166 | 3.05 | -0.352 | 6.09 | 11.3 | 9.42 | 9.13 | 10.2 | 6.27 | 6.51 | 0.767 | 0.374 | 1.19 | 2.61 | 0.266 | 4.17 | 0.228 | 2.67
